# ATXN2 expr inh – Primary qHTS for Inhibitors of ATXN expression; HEK-293 ATXN2-luciferase reporter, luminescence, 24 h; Potency, µM (titrated, usually from 57 µM), inactives show at the top dose activity change, negative = inhibition, usual class: inhibitors; 0.72% of 360,000 active; further: on the % scale 0 is the no-effect control and ±100 the full control effect; nearly all actives have a fitted effect of over 55% in size
#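 qHTS (up to 57 uM final) was run with 24 h compound exposure of reporter cells at 37 °C. Each well was multiplexed: SteadyGlo luminescence measured ATXN2-luciferase expression after a fluorogenic Gly-Phe-AFC viability readout (25 uM final).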
# HepG2 viability – qHTS for Inhibitors of TGF-b: Cytotox Counterscreen | Potency, µM (highest dose often 46.1 µM), for the others: top-dose activity change, negative = cytotoxicity, usual class: cytotoxic | 0.76% of 410,000 active | HepG2 CAGA-GFP viability, ATP luminescence, 18 h
#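 CellTiter-Glo luminescence gave cytotoxicity after 18 hours at 37 degrees C. The cells were HepG2 CAGA-GFP in 1% FBS DMEM, stimulated with 500 pg/mL TGF-beta after compound addition. %Activity was normalised to no-cell wells (complete cell-killing) and DMSO (no toxicity), and curves were fitted and classified.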
# A549 viability – Nrf2 qHTS screen for inhibitors: counterscreen for cytotoxicity; 0.16% of 390,000 active; Potency, µM (doses to about 46 µM), inactives show top-dose activity change, negative = cytotoxicity, actives largely listed as inhibitors; A549 ARE-Fluc cells, CellTiter-Fluor viability, 18-24 h; further: on the % scale 0 is the no-effect control and ±100 the full control effect
#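 A549 ARE_Fluc cells in 5% FBS OPTI-MEM were exposed to compounds in concentration-response for 18-24 h at 37 deg C. Viability was read by CellTiter-Fluor fluorescence (Ex 405/Em 525) after 30 min, before the luciferase read.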
# TGFb inhibitor – qHTS for Inhibitors of TGF-b; Potency, µM (top dose mostly 46.1 µM), inactives show top-dose activity, negative = inhibition, usual class: inhibitors; HepG2 CAGA-GFP TGF-b/SMAD3 reporter, GFP fluorescence, 18 h; TGF-beta stimulated, 500 pg/mL final; 1.2% of 410,000 active; further: on the % scale 0 is the no-effect control and ±100 the full control effect; nearly all actives have a fitted effect of over 65% in size
#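 HEPG2 CAGA-GFP, 1000 cells/well; 2 h settle, 37 C; cpd via pin tool; TGF-b 500 pg/mL final; 18 h, 37 C; GFP imaging ex488/em500-530; %Activity normalised to -TGF-b and +DMSO controls; CRC fit, curve class.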
# ATXN viability – Viability Counterscreen for Primary qHTS for Inhibitors of ATXN expression | Potency, µM (series often up to 56.7 µM), most hits filed as cytotoxic | 0.49% of 400,000 active | S2 cells (HEK-293 line with an ATXN2-luciferase reporter) viability, CellTiter-Fluor protease fluorescence, 24 h; further: nearly all actives have a fitted effect of over 40% in size
# Nrf2 inh – Nrf2 qHTS screen for inhibitors | A549 ARE-Fluc reporter, luciferase luminescence, 18-24 h | Potency, µM (titrated, usually from 46 µM), for inactives: at the highest dose activity change, negative = inhibition, actives largely listed as inhibitors | 2.1% of 360,000 active; further: on the % scale 0 is the no-effect control and ±100 the full control effect; nearly all actives have a fitted effect of over 60% in size
#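 A549 ARE_Fluc cells, 5000/well, 5% FBS OPTI-MEM; compounds in dose-response, 18-24 h at 37 °C/5% CO2; CellTiter-Fluor viability read (Ex 405/Em 525), then BugLite luciferase luminescence = Nrf2 activity.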
# Active calls of the source: *; i = inactive; ? = inconclusive; . = no result given; [ ] = another dose, or the depositor's remark. In the library only some 3.8% were active in any assay of this set; here they are far more common. The call rests on the fitted dose curve; in most records, active means well fitted curve in the direction sought with a large enough effect; inconclusive means small, poorly fitted or top-dose-only effect, or another doubt; inactive means no such curve, though single readings can be large; an effect the other way counts as inactive or inconclusive. Potency means the concentration at half of the fitted maximal effect.
SMILES,ATXN2 expr inh,HepG2 viability,A549 viability,TGFb inhibitor,ATXN viability,Nrf2 inh
COc1cc2ccccc2cc1C(=O)N/N=C/c1ccc2c(c1)OCO2,-15%,1%,-19%,?,?,7%
COc1ccccc1-c1sc2ccccc2c1-c1ccc(O)cc1,0%,-37%,-3%,11µM*,i,-2%
CC(C)(C)Cn1c(N)nc2ccc(-c3[nH]c(C(C)(C)C)nc3-c3ccc(F)cc3)nc21,27µM*,.,.,.,.,.
Cc1ccc(C(=O)Nc2ccc(-c3cn4cccnc4n3)cc2)cc1C,?,-61%,-11%,?,?,23µM*
Cc1nc2c(OCc3ccc(Cl)cc3Cl)cccn2c1N(C)Cc1cccs1,8.9µM*,11µM*,.,?,.,.
CCOC(=O)c1c(C)nc2sc3c(=O)n(-c4ccc(C(C)=O)cc4)cnc3c2c1-c1ccc(Cl)cc1,16%,-9%,-19%,?,?,23µM*
COc1cc(OC)c(NC(=O)c2sc3ncn(CC(=O)N4CCOCC4)c(=O)c3c2C)cc1Cl,3%,8%,0%,1%,i,4%
O=C(C[C@H]1C[C@H](C(=O)N2CCCCC2)[C@@]2(CCc3ccccc3)c3[nH]c4ccc(Cl)cc4c3CCN2C1=O)NCCc1ccccn1,3%,3%,?,-23%,?,21µM*
CCC(Sc1nc2ccccc2c2nc(-c3ccccc3)nn12)C(=O)Nc1cccc(OC)c1 (stereo unspecified),9%,-1%,2%,-10%,?,.
COc1ccc(OCCCn2c(CCNC(=O)C3CCCCC3)nc3ccccc32)cc1,.,-17%,-2%,10µM*,.,?
C=C(C)COc1ccc(-c2[nH]ncc2-c2ccccc2OC)c(O)c1,?,18µM*,?,?,?,?
COc1ccc2[nH]cc(C(=O)CN3CC(C)CC(C)C3)c2c1 (stereo unspecified),-14%,-7%,0%,1%,?,?
COCCCNC(=O)c1ccc(Cn2c(=O)c3cccn3c3cccnc32)cc1,.,0%,-2%,-24%,.,-26%
COc1ccc(NC(C)=O)cc1NC(C)C(=O)Nc1cccc(S(=O)(=O)N2CCOCC2)c1 (stereo unspecified),.,-12%,-1%,-4%,?,-1%
CC(=O)c1ccc(S(=O)(=O)NC2CC(=O)N(c3ccc(C)c(C)c3)C2)cc1 (stereo unspecified),-13%,1%,-6%,0%,i,-10%
COC(=O)c1ccc(N2CCOCC2)c(NC(=O)Nc2cccc(OC)c2)c1,32µM*,-10%,1%,-10%,?,0%
O=C(CN1C(=O)c2ccccc2C1=O)Nc1ccccc1,.,6%,4%,?,i,-5%
O=C(/C=C/c1ccc(OC(F)F)cc1)Nc1cccc(S(=O)(=O)NC2=NCCCCC2)c1,-20%,-14%,?,?,?,18µM*
CN(c1ncc(C(F)(F)F)cc1Cl)N1C(=O)c2cccc([N+](=O)[O-])c2C1=O,-17%,8%,12%,2%,i,14%
Cc1ccc(CN(C)C(=O)c2ccc(NS(=O)(=O)c3ccc4[nH]c(=O)[nH]c4c3)cc2)cc1,10%,5%,-2%,?,i,2%
COc1cccc(Cn2cnc3c2c(=O)n(C)c(=O)n3C)c1,.,-26%,-1%,-30%,.,13µM*
CCOC(=O)c1c(-c2ccc(OC)cc2)csc1NC(=O)COc1ccc2c(C)cc(=O)oc2c1,0%,0%,0%,0%,i,13%
CCCCOc1ccc(C(=O)NCCc2csc3nc(-c4ccccc4F)nn23)cc1,0%,-16%,8%,-7%,i,.
Oc1ccc(N2CCN(c3ncnc4sc5c(c34)CCC5)CC2)cc1,-19%,-38%,-11%,4%,i,15µM*
O=C(NCc1ccco1)c1ccc(COc2cccc3ccccc23)cc1,-12%,-19%,-15%,-14%,i,16µM*
SMILES,ATXN2 expr inh,HepG2 viability,A549 viability,TGFb inhibitor,ATXN viability,Nrf2 inh
COc1cc(NC(=S)NCCC(c2ccccc2)c2ccccc2)cc(OC)c1,-12%,-14%,?,?,i,23µM*
CN(N=O)C(=O)N[C@@H]1[C@@H](O)[C@H](O)[C@@H](CO)O[C@@H]1O,9%,.,.,.,i,.
O=C1Nc2ccccc2N=C(c2ccc3c(c2)OCO3)C1N(CCc1ccccc1)C(=O)CSc1ncccn1 (stereo unspecified),7%,-16%,.,?,7.9µM*,.
O=C(NC1CCCCC1)C(c1ccc2ncccc2c1)N(Cc1ccccc1)C(=O)c1cccs1 (stereo unspecified),-15%,-4%,-26%,-25%,?,18µM*
Cc1ccc(NC(=O)CSc2nc3ccccc3c3nc(CCc4c(C)n[nH]c4C)nn23)cc1F,-28%,-47%,?,-16%,?,13µM*
O=C(NNC1=Nc2ccccc2SC1)c1ccc(F)cc1,-31%,-25%,-20%,-26%,i,23µM*
CC(C)Oc1ccc(CNC(=O)c2cccc(NC(=O)N3CCSc4ncccc43)c2)cc1,.,-4%,4%,0%,.,23µM*
Cc1cc(Cl)ccc1NS(=O)(=O)c1ccc2c(c1)CC(C)N2C(=O)C1CCC1 (stereo unspecified),-28%,-22%,-2%,11µM*,i,21µM*
CC(C)C[C@@H]1NC(=O)[C@H](C(C)C)NC(=O)c2cc([N+](=O)[O-])cc(I)c2NCC[C@@H](C(N)=O)NC1=O,6%,-2%,-13%,?,i,6%
COc1ccccc1CNC(=O)c1ccc2nc3[nH]c4ccccc4c3nc2c1,?,-91%,?,-20%,?,15µM*
CCC(CO)Oc1cc(NCc2ccc(Cl)cc2Cl)c2ncn(C(C)C)c2c1 (stereo unspecified),-3%,-72%,?,20µM*,?,?
CCCN(CC(=O)Nc1ccccc1C)C(=O)COc1c(C)cccc1C,4%,4%,-12%,-7%,?,-10%
Cc1ccc(C(=O)NCC(=O)OCC(=O)Nc2ccccc2[N+](=O)[O-])cc1,6%,0%,5%,23%,i,0%
O=C(Nc1nnc(CSCc2ccc(F)cc2)s1)c1cccc([N+](=O)[O-])c1,-9%,-3%,?,-23%,i,18µM*

# Screening results: PubChem, National Center for Advancing Translational Sciences (NCATS)
